Assay results: PubChem BioAssay AID1159580 (chemical genetic matrix, 2015)
Hit rate of the full screen: of about 5,500 compounds, about 2,000 (36%) were called active. Not shown: some 18% with an inconclusive outcome. Cut-off read from the data, not from the text of the source: active = normalized growth mostly below about 0.91 (no sharp cut-off); inconclusive = no clear call, values can overlap the other calls; inactive = mostly above about 0.92. Some of the results follow.

Test: chemical genetic growth profiling, strain panel (AID 1159580);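 note: tested at 20 µM; growth read once vehicle control cultures reached saturation at 30 °C; 1 = growth at the plate median or of vehicle wells; lower values mean less growth of the strain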
Conditions: growth OD
[1] = S. cerevisiae deletion strains, locus YAL013W, strain DEP1, stronger effect = lower value
[2] = S. cerevisiae deletion strains, locus YBR229C, strain ROT2, stronger effect = lower value
[3] = S. cerevisiae deletion strains, locus YDL101C, strain DUN1, stronger effect = lower value
[4] = S. cerevisiae deletion strains, locus YDL134C, strain PPH21, stronger effect = lower value
[5] = S. cerevisiae deletion strains, locus YDR150W, strain NUM1, stronger effect = lower value
[6] = S. cerevisiae deletion strains, locus YEL061C, strain CIN8, stronger effect = lower value
[7] = S. cerevisiae deletion strains, locus YGR078C, strain PAC10, stronger effect = lower value
[8] = S. cerevisiae deletion strains, locus YHR030C, strain SLT2, stronger effect = lower value
[9] = S. cerevisiae deletion strains, locus YJR043C, strain POL32, stronger effect = lower value
[10] = S. cerevisiae deletion strains, locus YJR075W, strain HOC1, stronger effect = lower value
[11] = S. cerevisiae deletion strains, locus YKL190W, strain CNB1, stronger effect = lower value
[12] = S. cerevisiae deletion strains, locus YLR039C, strain RIC1, stronger effect = lower value
[13] = S. cerevisiae deletion strains, locus YLR262C, strain YPT6, stronger effect = lower value
[14] = S. cerevisiae deletion strains, locus YMR263W, strain SAP30, stronger effect = lower value
[15] = S. cerevisiae deletion strains, locus YNL153C, strain GIM3, stronger effect = lower value
[16] = S. cerevisiae deletion strains, locus YNL322C, strain KRE1, stronger effect = lower value
[17] = S. cerevisiae deletion strains, locus YPL055C, strain LGE1, stronger effect = lower value
[18] = S. cerevisiae deletion strains, locus YPL241C, strain CIN2, stronger effect = lower value
[19] = S. cerevisiae strains, strain wild type, stronger effect = lower value

Measured: normalized growth

C[C@H]1OC(n2cc(F)c(=O)[nH]c2=O)C(O)[C@@H]1O (some centres undefined)
inactive: [1] 1 | S. cerevisiae deletion strains, locus YBR021W, strain FUR4, stronger effect = lower value 1 | [2] 1.01 | S. cerevisiae deletion strains, locus YCL029C, strain bik1, stronger effect = lower value 0.973 | S. cerevisiae deletion strains, locus YDL035C, strain GPR1, stronger effect = lower value 1 | S. cerevisiae deletion strains, locus YDL074C, strain BRE1, stronger effect = lower value 1.02 | [3] 1 | [4] 1 | S. cerevisiae deletion strains, locus YDL185W, strain tfp1, stronger effect = lower value 0.97 | S. cerevisiae deletion strains, locus YDL192W, strain arf1, stronger effect = lower value 0.97 | S. cerevisiae deletion strains, locus YDR101C, strain arx1, stronger effect = lower value 1 | [5] 0.982 | S. cerevisiae deletion strains, locus YDR162C, strain NBP2, stronger effect = lower value 1.04 | S. cerevisiae deletion strains, locus YDR318W, strain mcm21, stronger effect = lower value 0.973 | S. cerevisiae deletion strains, locus YDR388W, stronger effect = lower value 0.986 | S. cerevisiae deletion strains, locus YDR502C, strain sam2, stronger effect = lower value 1 | [6] 1 | S. cerevisiae deletion strains, locus YER110C, stronger effect = lower value 0.948 | S. cerevisiae deletion strains, locus YER155C, strain BEM2, stronger effect = lower value 0.995 | S. cerevisiae deletion strains, locus YER167W, strain BCK2, stronger effect = lower value 0.989 | S. cerevisiae deletion strains, locus YGL078C, strain dbp3, stronger effect = lower value 0.979 | S. cerevisiae deletion strains, locus YGL086W, strain mad1, stronger effect = lower value 0.957 | S. cerevisiae deletion strains, locus YGL248W, strain PDE1, stronger effect = lower value 1.01 | [7] 1.02 | S. cerevisiae deletion strains, locus YGR135W, strain pre9, stronger effect = lower value 1 | S. cerevisiae deletion strains, locus YGR229C, strain SMI1, stronger effect = lower value 1.03 | S. cerevisiae deletion strains, locus YGR252W, strain gcn5, stronger effect = lower value 1.01 | [8] 0.996 | S. cerevisiae deletion strains, locus YHR079C, strain IRE1 (second series), stronger effect = lower value 0.985 | S. cerevisiae deletion strains, locus YHR094C, strain hxt1, stronger effect = lower value 0.968 | S. cerevisiae deletion strains, locus YHR129C, strain ARP1, stronger effect = lower value 1 | S. cerevisiae deletion strains, locus YHR200W, strain rpn10, stronger effect = lower value 0.969 | S. cerevisiae deletion strains, locus YIL066C, strain RNR3, stronger effect = lower value 0.99 | S. cerevisiae deletion strains, locus YIL073C, strain SPO22, stronger effect = lower value 0.894 | S. cerevisiae deletion strains, locus YIL125W, strain kgd1, stronger effect = lower value 0.973 | S. cerevisiae deletion strains, locus YIR030C, strain dcg1, stronger effect = lower value 0.982 | S. cerevisiae deletion strains, locus YJL095W, strain BCK1, stronger effect = lower value 1.04 | S. cerevisiae deletion strains, locus YJL134W, strain LCB3, stronger effect = lower value 1.01 | S. cerevisiae deletion strains, locus YJL168C, strain set2, stronger effect = lower value 0.993 | S. cerevisiae deletion strains, locus YJL187C, strain SWE1 (second series), stronger effect = lower value 1.01 | [9] 0.993 | [10] 1.01 | S. cerevisiae deletion strains, locus YKL009W, strain mrt4, stronger effect = lower value 0.959 | S. cerevisiae deletion strains, locus YKL068W, stronger effect = lower value 0.98 | S. cerevisiae deletion strains, locus YKL085W, strain MDH1 (second series), stronger effect = lower value 0.981 | S. cerevisiae deletion strains, locus YKL085W, strain MDH1, stronger effect = lower value 0.981 | [11] 1 | S. cerevisiae deletion strains, locus YKR001C, strain vps1, stronger effect = lower value 0.966 | [12] 0.994 | S. cerevisiae deletion strains, locus YLR058C, strain SHM2, stronger effect = lower value 0.993 | S. cerevisiae deletion strains, locus YLR102C, strain apc9, stronger effect = lower value 0.983 | [13] 1 | S. cerevisiae deletion strains, locus YLR268W, strain sec22, stronger effect = lower value 0.995 | S. cerevisiae deletion strains, locus YLR330W, strain CHS5, stronger effect = lower value 0.994 | S. cerevisiae deletion strains, locus YLR342W, strain FKS1 (second series), stronger effect = lower value 0.991 | S. cerevisiae deletion strains, locus YLR371W, strain rom2, stronger effect = lower value 0.961 | S. cerevisiae deletion strains, locus YLR418C, strain cdc73, stronger effect = lower value 1.05 | S. cerevisiae deletion strains, locus YML016C, strain PPZ1, stronger effect = lower value 1 | S. cerevisiae deletion strains, locus YML032C, strain rad52, stronger effect = lower value 0.951 | S. cerevisiae deletion strains, locus YML124C, strain tub3, stronger effect = lower value 0.974 | S. cerevisiae deletion strains, locus YMR078C, strain ctf18, stronger effect = lower value 0.945 | S. cerevisiae deletion strains, locus YMR223W, strain ubp8, stronger effect = lower value 0.975 | [14] 1.02 | S. cerevisiae deletion strains, locus YMR307W, strain GAS1, stronger effect = lower value 0.977 | S. cerevisiae deletion strains, locus YNL067W, strain RPL9B, stronger effect = lower value 1.02 | S. cerevisiae deletion strains, locus YNL128W, strain TEP1, stronger effect = lower value 1.01 | [15] 1.02 | S. cerevisiae deletion strains, locus YNL233W, strain BNI4, stronger effect = lower value 1.02 | S. cerevisiae deletion strains, locus YNL250W, strain rad50, stronger effect = lower value 0.984 | S. cerevisiae deletion strains, locus YNL271C, strain bni1, stronger effect = lower value 0.988 | S. cerevisiae deletion strains, locus YNL298W, strain CLA4, stronger effect = lower value 0.963 | S. cerevisiae deletion strains, locus YNL307C, strain MCK1, stronger effect = lower value 0.967 | [16] 0.998 | S. cerevisiae deletion strains, locus YNR052C, strain pop2, stronger effect = lower value 0.958 | S. cerevisiae deletion strains, locus YOL006C, strain TOP1, stronger effect = lower value 1.03 | S. cerevisiae deletion strains, locus YOL012C, strain htz1 1.08 | S. cerevisiae deletion strains, locus YOL147C, strain pex11, stronger effect = lower value 0.982 | S. cerevisiae deletion strains, locus YOR061W, strain CKA2, stronger effect = lower value 1.01 | S. cerevisiae deletion strains, locus YOR069W, strain VPS5, stronger effect = lower value 1 | S. cerevisiae deletion strains, locus YOR136W, strain idh2, stronger effect = lower value 0.983 | S. cerevisiae deletion strains, locus YOR144C, strain elg1, stronger effect = lower value 0.965 | S. cerevisiae deletion strains, locus YOR184W, strain ser1, stronger effect = lower value 0.921 | S. cerevisiae deletion strains, locus YOR316C, strain cot1, stronger effect = lower value 0.974 | [17] 1.02 | [18] 0.996 | S. cerevisiae deletion strains, locus YPR119W, strain clb2, stronger effect = lower value 0.985 | S. cerevisiae deletion strains, locus YPR141C, strain kar3, stronger effect = lower value 0.974 | S. cerevisiae deletion strains, locus YPR163C, strain tif3, stronger effect = lower value 0.964 | S. cerevisiae deletion strains, locus YPR167C, strain met16, stronger effect = lower value 0.988 | S. cerevisiae deletion strains, strain wtn01, stronger effect = lower value 0.994 | [19] 1

CN(C)c1ccc(C(=O)NN)cc1
inactive: [1] 1.02 | [2] 1.02 | [3] 1.02 | [4] 1.01 | [5] 0.924 | [6] 0.99 | [7] 1.01 | [8] 1.08 | S. cerevisiae deletion strains, locus YHR087W, strain rtc3, stronger effect = lower value 1.03 | S. cerevisiae deletion strains, locus YJL187C, strain SWE1, stronger effect = lower value 1.01 | [9] 1.02 | [10] 1 | [11] 1.01 | [12] 1.14 | S. cerevisiae deletion strains, locus YLR058C, strain SHM2 (second series), stronger effect = lower value 1.02 | S. cerevisiae deletion strains, locus YLR085C, strain ARP6, stronger effect = lower value 0.96 | [13] 1.15 | S. cerevisiae deletion strains, locus YML094W, strain GIM5, stronger effect = lower value 1.01 | S. cerevisiae deletion strains, locus YMR219W, strain ESC1, stronger effect = lower value 1.01 | [14] 0.992 | [15] 1.02 | S. cerevisiae deletion strains, locus YNL298W, strain CLA4 (second series), stronger effect = lower value 1 | [16] 1 | S. cerevisiae deletion strains, locus YNR030W, strain Alg12, stronger effect = lower value 1.01 | [17] 0.954 | [18] 0.997 | S. cerevisiae deletion strains, locus YPR135W, strain CTF4, stronger effect = lower value 1 | [19] 1.02
